# From PubChem BioAssay (NCATS)
# Inconclusive results are not listed. Values without a mark were called inactive. The source made the active and inactive calls. Calls come from the whole dose curve; as a rule, active = well fitted inhibition curve with a large enough effect; inconclusive = small, poorly fitted or top-dose-only effect; inactive = flat fitted curve, though single readings scatter.
# System: CP237
# Experiment: qHTS profiling for inhibitors of Plasmodium falciparum proliferation (AID 504749); note: nearly all actives have a fitted effect of over 60% in size;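 for activity, negative = inhibition: 0% = DMSO vehicle and full inhibition = artemisinin control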
# Settings: P. falciparum in erythrocytes, SYBR Green DNA, 72 h; series mostly up to 28.7 µM; activity, negative = inhibition: at the top concentration
# Summary of the method: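 In a 72 h erythrocytic culture (37 C, humidified, 5% CO2) at 2.5% hematocrit and 0.3% starting parasitemia, compounds were tested; SYBR Green I in detergent lysis buffer stained parasite DNA overnight.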
# Potency is the fitted concentration of half-maximal effect.
SMILES,"activity, negative = inhibition",Potency
COc1cc(S(C)=O)ccc1-c1nc2ncccc2[nH]1 (stereo not given),-10.6%,
CCOc1ccc(S(=O)(=O)O)c2cccnc12,7.06%,
NC(=S)NS(=O)(=O)c1ccc(N)cc1,3.84%,
C[C@]12CC[C@@H]3c4ccc(OC(=O)c5ccccc5)cc4CC[C@H]3[C@@H]1CC[C@@H]2O,,4.47 µM (active)
CC(CCc1ccc(O)cc1)NCC(O)c1ccc(O)cc1 (stereo not given),-1.78%,
FC(F)(F)C(F)(F)C(F)(F)C(F)(F)C(F)(F)C(F)(F)F,5.41%,
CN(C)CCOc1ccc(/C(=C(/CCCl)c2ccccc2)c2ccccc2)cc1,-18.4%,
CNC(=O)OCc1cccc(COC(=O)NC)n1,9.33%,
NCC[C@H](O)C(=O)N[C@@H]1C[C@H](N)[C@@H](O[C@H]2O[C@H](CN)[C@@H](O)[C@H](O)[C@H]2O)[C@H](O)[C@H]1O[C@H]1O[C@H](CO)[C@@H](O)[C@H](N)[C@H]1O,0.602%,
NC(N)=O,4.73%,
CC1CCCCN1CCCOC(=O)c1ccccc1 (stereo not given),-10.8%,
COC(=O)CCC[N+](C)(C)C,1.38%,
COC(=O)CC[C@H](N)C(=O)O,8.01%,
O=C(OCc1ccccc1)c1ccc(O)cc1,9.37%,
CC(C)(CO)[C@@H](O)C(=O)NCCC(=O)NCCSSCCNC(=O)CCNC(=O)[C@H](O)C(C)(C)CO,5.76%,
COC(=O)c1ccccc1O,3.46%,
OC[C@H]1O[C@@](CO)(O[C@H]2O[C@H](CO)[C@@H](O)[C@H](O)[C@H]2O)[C@@H](O)[C@@H]1O,6.24%,
Nc1nccs1,5.76%,
c1ccc2ccccc2c1,11.5%,
O=S(=O)(O)CCCS(=O)(=O)O,2.24%,

SMILES,"activity, negative = inhibition",Potency
O=C1c2ccccc2C(=O)c2c1ccc(O)c2O,-5.36%,
O=C(NNCNNC(=O)c1ccncc1)c1ccncc1,3.4%,
[O]=[Bi][O]C(=O)[O][Bi]=[O],0.84%,
C=CCN1CCCC1CNC(=O)c1cc(S(N)(=O)=O)cc(OC)c1OC (stereo not given),-2%,
CC(C)[C@H](N)C(=O)OCC(CO)OCn1cnc2c(=O)[nH]c(N)nc21 (stereo not given in full),8.91%,
CCCCCCCCCCCCCCCCCC(=O)OC[C@@H](O)[C@H]1OC[C@H](O)[C@H]1O,-8.65%,
CC(=O)[C@H]1CC[C@H]2[C@@H]3C=CC4=CC(=O)CC[C@@]4(C)[C@H]3CC[C@]12C,-22.5% [at 12.8 µM],
CCCC(=O)O,-2.64%,
CC1(C)S[C@@H]2[C@H](NC(=O)C3(N)CCCCC3)C(=O)N2[C@H]1C(=O)O,0.577%,
CCCCCCCCCCCC(=O)OCC(O)CO (stereo not given),1.45%,
CCOc1ccc(NC(=S)Nc2ccc(OCC)cc2)cc1,0.58%,
C[C@H](CCC(=O)O)[C@H]1CC[C@H]2[C@@H]3CC[C@@H]4C[C@H](O)CC[C@]4(C)[C@H]3C[C@H](O)[C@]12C,0.373%,
CC(C)(COP(=O)(O)OP(=O)(O)OC[C@H]1O[C@@H](n2cnc3c(N)ncnc32)[C@H](O)[C@@H]1OP(=O)(O)O)C(O)C(=O)NCCC(=O)NCCS (stereo not given in full),2.11%,
O=C(CCCCCCCCCCCCC1CCCC1)Nc1ccc(S(=O)(=O)c2ccc(NC(=O)CCCCCCCCCCCCC3CCCC3)cc2)cc1,-2.6%,
Nc1nc(=O)n([C@@H]2CS[C@H](CO)O2)cc1F,-0.403%,
O=C(O)CCC/C=C\C[C@@H]1[C@@H](/C=C/[C@@H](O)COc2cccc(C(F)(F)F)c2)[C@H](O)C[C@@H]1O,-8.19%,
Cc1c(Cl)cccc1Nc1ncccc1C(=O)O,4.72%,
CC(C)=CCC/C(C)=C/CC/C(C)=C/CC/C=C(\C)CC/C=C(\C)CCC=C(C)C,0.189%,
CC(=O)Nc1ccc(OC(C)=O)cc1,8.97%,
CC(=O)N[C@@H]1C(O[C@H]2O[C@H](C(=O)O)C(O)[C@H](O)[C@H]2O)[C@H](O)[C@@H](CO)O[C@H]1O[C@@H]1C(C(=O)O)O[C@@H](O[C@H]2[C@H](O)[C@@H](CO)OC(O)[C@@H]2NC(C)=O)[C@H](O)[C@H]1O (stereo not given in full),-0.776%,
